# Values without a mark were called inactive.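 The calls were made as follows: active = MAPPIT score above the 99th percentile of random reference set scores in the same batch; inactive = at or below it.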
# Experiments:
# Assay in all cases: MAPPIT interaction score (arbitrary units); higher = stronger binary interaction signal, active = hit call of the paper
# RpS10b = conditions: MAPPIT configuration: N-N; pair source set: DPIM
# RpS21 = conditions: MAPPIT configuration: N-N; pair source set: DPIM
# Sas10 = conditions: MAPPIT configuration: N-N; pair source set: Finley_Y2H
# grau = conditions: MAPPIT configuration: N-N; pair source set: Lit-BM-16
# RpLP2 = conditions: MAPPIT configuration: N-N; pair source set: Finley_Y2H
# RpS29 = conditions: pair source set: RRS
# RpS3 = conditions: MAPPIT configuration: N-N; pair source set: Curagen_low_conf
# msl-3 = conditions: MAPPIT configuration: N-N; pair source set: DPIM
# Sarm = conditions: MAPPIT configuration: N-N; pair source set: Curagen_low_conf
# Rpn6 = conditions: pair source set: Lit-BM-16
# RpS5a = conditions: MAPPIT configuration: N-N; pair source set: Curagen_high_conf
# [1] = substrate: SNCF; conditions: MAPPIT configuration: N-N; pair source set: DPIM
# Rpt2 = conditions: MAPPIT configuration: N-N; pair source set: screen_1
# RpS20 = conditions: MAPPIT configuration: N-N; pair source set: Curagen_low_conf
# hpo = conditions: pair source set: Lit-BM-16
# yki = conditions: pair source set: Lit-BM-16
# Rtnl1 = conditions: MAPPIT configuration: N-N; pair source set: screen_2
# 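Also: HEK293T cells with Epo stimulation, STAT-responsive firefly luciferase reporter, fold induction versus unstimulated cells divided by the larger fold induction of two negative controls lacking either bait or prey.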
binder,measurement,setting,value
Csp (protein) MSAPGMDKRKLSTSGDSLYEILGLPKTATGDDIKKTYRKLALKYHPDKNPDNVDAADKFKEVNRAHSILSNQTKRNIYDNYGSLGLYIAEQFGEENVNAYFVVTSPAVKAVVICCAVITGCCCCCCCCCCCNFCCGKFKPPVNESHDQYSHLNRPDGNREGNDMPTHLGQPPRLEDVDLDDVNLGAGGAPVTSQPREQAGGQPVFAMPPPSGAVGVNPFTGAPVAANENTSLNTTEQTTYTPDMVNQKY,MAPPIT interaction score,RpS10b,1.05
l(2)gl (protein) MLKFIRGKGQQPSADRHRLQKDLFAYRKTAQHGFPHKPSALAYDPVLKLMAIGTQTGALKVFGQPGVELYGQHTLLNNSASELNVQLLEWVYGTGRILSLTAANQLILWEPVGATLLPIKTLPFDGKLKKVSSLCCSLSKDLLWIGTEGGNIYQLDLHTFTIKEPVIYHDVVLEQVPPAYKLNPGAIESIRQLPNSPSKLLVAYNRGLCVLWDFESASVQRAYIAPGHGQSVGLTVNFEGSEFTWYHADGSYATWSIDNPEPPSNVNYVPYGPDPCKSINRLYKGKRRSNDVIVFSGGMPRSAYGDHNCVSVHASDGHKVCLDFTSKVIDFFVTFENNRDVAEVLVVLLEEELCAYDLTDPNICAIKAPYLHSVHASAVTCNYLASEVVQSVYESILRAGDEQDIDYSNISWPITGGTLPDNLEESVEEDATKLYEILLTGHEDGSVKFWDCTGVLLKPIYNFKTSSIFGSESDFRDDAAADMSAEQVDEGEPPFRKSGLFDPYSDDPRLAVKKIAFCPKTGQLIVGGTAGQIVIADFIDLPEKVSLKYISMNLVSDRDGFVWKGHDQLNVRSNLLDGEAIPTTERGVNISGVLQVLPPASITCMALEASWGLVSGGTAHGLVLFDFKNFVPVFHRCTLNPNDLTGAGEQLSRRKSFKKSLRESFRKLRKGRSTRTNQSNQVPTTLEARPVERQIEARCADDGLGSMVRCLLFAKTYVTNVNITSPTLWSATNASTVSVFLLHLPPAQTAATAVPSASGNAPPHMPRRISAQLAKEIQLKHRAPVVGISIFDQAGSPVDQLNAGENGSPPHRVLIASEEQFKVFSLPQLKPINKYKLTANEGARIRRIHFGSFSCRISPETLQSMHGCSPTKSTRSHGDGEADPNISGSLAVSRGDVYNETALICLTNMGDIMVLSVPELKRQLNAAAVRREDINGVSSLCFTNSGEALYMMSSSELQRIALATSRVVQPTGVVPVEPLENEESVLEENDAENNKETYACDEVVNTYEIKNPSGISICTRPAEENVGRNSVQQVNGVNISNSPNQANETISSSIGDITVDSVRDHLNMTTTTLCSINTEETIGRLSVLSTQTNKASTTVNMSEIPNINISNLEDLESKRNTTETSTSSVVIKSIITNISHEKTNGDNKIGTPKTAPEESQF,MAPPIT interaction score,RpS21,0.14
CG7137 (protein) MKPFEVPPWEEGADIIEFEPVNPSGNGVAAKKKPKKKKPKKKKAAVPNENLNVNKAAEKFTYRQGRGPLAPPQDSSDDDYEDVEDGIRAMHKVKSGRIEKQRPPTQATKGGKKELKLKPELAQAALEAMEATSSTTPAANSLASKLQSELLGGRFRYINEQLYSTTSRKAEALFRKDSSAFEAYHAGYRQQVEKWPINPLNRIIKTIKKIPKTAIIGDFGCGEGKLAQSVPNKVYSMDLVAARSDIIACNITDTPLQARTLDVAVYCLSLMGTDLNEFFLEANRVLKLHGTVYIAEIQSRFQDVREFVRCLNACGFDLNKKDVAVNYFYFFQFKKMRHVPKNTKMKAFSLKPCLYRKR,MAPPIT interaction score,Sas10,0.356
same,MAPPIT interaction score,grau,0.26
CG1307 (protein) MGDKLLDPTQIINGLAVMLSFFVGYRYALKRGDAKDSVTEGAATPFSQESSVSSGSEASVSDKGYGGLNDNFKMVLVVRNDLKMGKGKIAAQCGHGAVGAYQRAVVRTPRLLRSWENCGCAKIAVRVESEAELMAIKKEAERQQLNTCLIRDAGRTQIEANSKTVLAVGPAAAADIDRVTGHLKLL,MAPPIT interaction score,RpLP2,0.942
Cog8 (protein) MDFPDKMDLENERVLKLIFPDGVPDNLRGNPELDNYLAKLGTCKVEQLKKEQTRLAEEARTILEQTQDLAISNYRTFITTAENSRSIFSEFLRSEQQLDTLVSKLPDLSVQCERFLQDSAELNEQRRLNSITLQKNAQLLEVLELPQLMERCIREGRYEEALELAAYATRLGQHQGHIPVVTSIVRSVEALWHNMLVQLVAQLRTDLQLPKCLQIVGYLRRMQAFGDNELRLKFLQARDAWLTSCLEAIPTADAQQHLSKTIEITRINLFNIITQYRAIFPEDEGTLKTQSSLRPLQGVSCNGDRLFQAWLHNKISDFLQTLERDLQLGVGSVETVLGQCMYFGLSFSRVGADFRALMAPIFVGVIRRRFESSVEQVDEQFERELERFTLINKVALHSHARKQVDPEQESYAPPEALLDFYPLAALCNGYLSALNELRLCAPLALATDVTRCLQHSLQQAAQRVLAFYRQEQQAFAGSEREAFVRLCSCLAYDLVPYIQRCIHGVFPPQSLTVHLGISLLQLEQQQLTYLQQTRILEPLKHLLPTKALVQPQDKVMEAKPSAGVPVTAEG,MAPPIT interaction score,RpS29; MAPPIT configuration: N-C,0.627
same,MAPPIT interaction score,RpS29; MAPPIT configuration: N-N,-0.265
mts (protein) MEDKATTKDLDQWIEQLNECNQLTETQVRTLCDKAKEILSKESNVQEVKCPVTVCGDVHGQFHDLMELFRIGGKSPDTNYLFMGDYVDRGYYSVETVTLLVALKVRYRERITILRGNHESRQITQVYGFYDECLRKYGNANVWKYFTDLFDYLPLTALVDGQIFCLHGGLSPSIDSLDHIRALDRLQEVPHEGPMCDLLWSDPDDRGGWGISPRGAGYTFGQDISETFNNTNGLTLVSRAHQLVMEGYNWCHDRNVVTIFSAPNYCYRCGNQAALMELDDSLKFSFLQFDPAPRRGEPHVTRRTPDYFL,MAPPIT interaction score,RpS3,0.284
same,MAPPIT interaction score,msl-3,1.55
mRpL24 (protein) MRLTQYLASKLKNFSNLPKEYIERSKKQVYWQTPKEINYLPRTVERKRFRYTTNRSWTGQFRQQNMPGTVRRKVLVEPIEDWSFFRGDRIEVLVGKDKGKQGIVTQVIPERNWVIVEGLNWHYRKVGGEKEFPGIIIKSEAPLHVTKDIRLVDPSDLQGTDFEWRFTEEGEKVRVSLRSGRIIPIPETNNQTHDYKTPNAYIEREKDTPGAVVGEITFQPKLSTFEMDIMEEMGIKEERTPVKSYWY,MAPPIT interaction score,Sarm,0.785
alien (protein) MSDNDDDFMCDDDEDYGLEYSEDSNSEPDVDLENQYYNSKALKEEEPKAALASFQKVLDLENGEKGEWGFKALKQMIKINFRLCNYDEMMVRYKQLLTYIKSAVTRNHSEKSINSILDYISTSKNMALLQNFYETTLDALRDAKNDRLWFKTNTKLGKLYFDRSDFTKLQKILKQLHQSCQTDDGEDDLKKGTQLLEIYALEIQMYTVQKNNKKLKALYEQSLHIKSAIPHPLIMGVIRECGGKMHLREGEFEKAHTDFFEAFKNYDESGSPRRTTCLKYLVLANMLMKSGINPFDSQEAKPYKNDPEILAMTNLVNSYQNNDINEFETILRQHRSNIMADQFIREHIEDLLRNIRTQVLIKLIRPYKNIAIPFIANALNIEPAEVESLLVSCILDDTIKGRIDQVNQVLQLDKINSSASRYNALEKWSNQIQSLQFAVVQKMA,MAPPIT interaction score,Rpn6; MAPPIT configuration: N-C,4.99 (active)
same,MAPPIT interaction score,Rpn6; MAPPIT configuration: N-N,0.207
Vm32E (protein) MQIVALTLVAFVAIAGASCPYAAPAPAYSAPAASSGYPAPPCPTNYLFSCQPNLAPAPCAQEAPAYGSAGAYTEQVPHYVGSPNREQLQQFHQRIGMAALMEELRGLGQGIQGQQY,MAPPIT interaction score,RpS5a,0.177
SmD2 (protein) MALVKPKSELTPEELARQEEEEFNTGPLSVLTQSVKNNTQVLINCRNNKKLLGRVKAFDRHCNMVLENVKEMWTELPRTGKGKKKVKPVNKDRFISKMFLRGDSVILVLRNPLATAAGK,MAPPIT interaction score,[1],0.49
CG12096 (protein) MEMEDNWWVTKLKALESKPQRLDALTAMNSAIAKEAALPRQIIERLLTTDQLYDCANPAADSHVPKDQAVDVTLELLCHCLDQLAMDTADEQLSSLLRRGLTHSNPALRAQVLASLFKKLLRQLTVGQVLTLPNNELIFLILDELKQPDTQSTSLAINILSIVLPQRISNADVQAKLVQLLKQNEIVRCRAYELAVVLAKKSATLLSDVTFILDAALSELDNDDVLLQASVMELLVPLAEQNHGLSYMERRRVLDIISYRVQRVEEHPLDALLVPSIMKFFGKISVYQPLKIIGGYPHMLACLFMQLQSEDESILPTAMDTLANLATTPQGKILLNMHFSGAMEKSFKKYGSHTKKLSAHIKKRLLNSLDVIYDFKTPPATEIINIGKNWYECFAGGAHANIIMDLINTPFPDLQMAALSFLKTICKYNWGIVALKNTGGAVEFLLSRQKDLHRDIKYMKWQIMEILSASAEFSPTETIRFTAYVNEGPYHVQADLDVATEPQGNA,MAPPIT interaction score,Rpt2,5.01 (active)
hpo (protein) MSEPEVTSVVDMKSPNISSSCSFFKLKKLSEESLLQPPEKVFDIMYKLGEGSYGSVYKAVHKESSSIVAIKLVPVESDLHEIIKEISIMQQCDSPYVVRYYGSYFKQYDLWICMEYCGAGSVSDIMRLRKKTLTEDEIATILSDTLQGLVYLHLRRKIHRDIKAANILLNTEGYAKLADFGVAGQLTDTMAKRNTVIGTPFWMAPEVIEEIGYDCVADIWSLGITALEMAEGKPPYGEIHPMRAIFMIPQKPPPSFREPDRWSTEFIDFVSKCLVKEPDDRATATELLEHEFIRNAKHRSILKPMLEETCAIREQQRANRSFGGVLAASQAKSLATQENGMQQHITDNAFMEDPGTLVPEKFGEYQQSSASDATMIAHAEQGVDEGTLGPGGLRNLSKAAAPAAASSAASPLDMPAVDSGTMVELESNLGTMVINSDSDDSTTAKNNDDQKPRNRYRPQFLEHFDRKNAGDGRGDEKPIATEYSPAAAEQQQQQQQQQQQQQQDEQHLASGANDLNNWEHNMEMQFQQISAINQYGLQQHQQQQQVLMAYPLMNEQLIALNNQPNLLLSNAAPMGQQGIPAAAPAQPPPAYQNQHMHTQSHAYVEGEFEFLKFLTFDDLNQRLCNIDHEMELEIEQLNKKYNAKRQPIVDAMNAKRKRQQNINNNLIKI,MAPPIT interaction score,RpS20,2.67 (active)
same,MAPPIT interaction score,hpo; MAPPIT configuration: N-C,1.43
same,MAPPIT interaction score,hpo; MAPPIT configuration: N-N,-0.987
same,MAPPIT interaction score,yki; MAPPIT configuration: N-C,-0.198
same,MAPPIT interaction score,yki; MAPPIT configuration: N-N,-0.76
rush (protein) MVDRLVNSEANTRRIASVENCFGSSGVPLAMQGRVLVGEGVLTKMCRKRPKSRQFFLFNDILVYGNIVIGKKKYNKQHIMPLEEVSLESIADNQTYRNGWYIRTTTKSFVVFAATSTEKQEWMAHINKCVEDLLRKSGKKPVENHAAVWVPDTDASVCMHCKKTQFTFIQRRHHCRNCGAVVCAGCSAKKFLLPQQSTKALRVCDACYERLKHVPSSLGSGEDSAAATGAASGNKLNTTAGDSSNDEDSDEETASPGGESHDEPRFYGDNSVLSAVEDSSTITSPSSATTGSLEAPQVTPSVQSSPAAVATTGSHC,MAPPIT interaction score,Rtnl1,-0.205

# From the supplement of paper PMC10105736
